From PubChem
USP2a inh – inhibitors of human ubiquitin-specific protease USP2a; USP2 core, Ub-CHOP2 coupled fluorogenic reporter, 485/531; Potency, µM (highest dose often 38.3 µM), for the others: at the top dose activity change, negative = inhibition, most hits filed as inhibitors; hit rate 0.01% among 330,000;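 also: plate controls were DMSO wells for no effect and full inhibition by NEM control for full effect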
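Deubiquitinase activity read as fluorescence (485/531 nm) after Ub-CHOP2 cleavage activates the enterokinase reporter on its substrate; USP2 core 10nM, Ub-CHOP2 and substrate 25nM each, 30min compound preincubation then 60min RT; data normalized to NEM, curves fitted.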
PTAP TSG101 blk – blocks PTAP/TSG101 interaction to inhibit HIV-1 budding. Q99816. 340,000 tested, under 10 active. Fluorescence polarization, FITC-PTAP peptide / Tsg101 binding. AID 493005. Potency, µM (titrated, usually from 115 µM), without a hit: top-dose activity change, negative = inhibition, usual class: inhibitors; active = well fitted inhibition curve with a large enough effect in the main read-out, with a control signal flat, not every such curve was filed as active; inconclusive = small, poorly fitted or top-dose-only effect, or effect the other way, or a change in a side signal; inactive = no such curve, though single readings can be large or run the other way; also: % of control where 0% means no effect
Target sequence (Q99816 whole entry, looked up): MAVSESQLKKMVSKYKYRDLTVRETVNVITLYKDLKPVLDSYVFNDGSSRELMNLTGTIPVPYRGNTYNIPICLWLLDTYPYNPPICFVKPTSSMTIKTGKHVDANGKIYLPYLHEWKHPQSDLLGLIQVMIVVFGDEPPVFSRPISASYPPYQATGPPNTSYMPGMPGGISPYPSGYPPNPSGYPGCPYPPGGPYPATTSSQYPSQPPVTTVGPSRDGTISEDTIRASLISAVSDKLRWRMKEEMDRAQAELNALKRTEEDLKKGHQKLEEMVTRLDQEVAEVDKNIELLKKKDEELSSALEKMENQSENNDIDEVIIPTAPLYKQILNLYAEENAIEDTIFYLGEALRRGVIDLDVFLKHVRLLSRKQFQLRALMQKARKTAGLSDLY
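Compounds were pin-transferred onto Tsg101 binding domain (10 uM final) in HEPES pH 7.5 buffer, then FITC-PTAP peptide was added at 50 nM final. After 20 min at RT, polarization reported peptide displacement across a qHTS concentration series.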
12-LOX inh – ALOX12 (human) lipoxygenase inhibition; purified 12hLO, xylenol orange hydroperoxide absorbance; P18054; AID 1671190; Potency, µM (doses to about 108 µM), for the others: at the top dose activity change, negative = inhibition, usual class: inhibitors; hit rate 1.1% among 580,000; also: % is scaled to controls: 0 for no effect and ±100 for the full control effect
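Purified human 12hLO (150 nM final) in 25 mM Hepes, 0.01% Triton X-100, pH 7.0 was preincubated 15 min at room temperature with compound. Then 40 uM arachidonic acid was added, 30 min. Hydroperoxide was read by Fe-XO absorbance ratio 573/405 nm.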
Eya2 phos inh – inhibitors of human Eya2 phosphatase activity; O00167; recombinant Eya2, OMFP fluorescence dephosphorylation (OMFP is methylfluorescein phosphate); Potency, µM (top dose mostly 76.9 µM), without a hit: at the top dose activity, negative = inhibition, usual class: inhibitors; hit rate 0.006% among 330,000; also: % is scaled to controls: 0 for no effect and ±100 for the full control effect
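Eya2 (0.2 uM) preincubated 10 min at ambient with compound, then OMFP substrate added at 50 uM; 10 min reaction in 50 mM HEPES pH 7.5, 50 mM NaCl, 5 uM MgCl2, 0.05% BSA, 1 mM DTT. Fluorescence read at Ex 485/Em 525 nm.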
Numbers without * were called inactive; u = inconclusive; x = no result given; ! = not confirmed by another sample; [ ] = dose if it differs, or a comment. In the library only some 1.1% were active in any assay of this set; here they are far more common. Unless noted, calls follow the shape of the dose curve; as a rule, active = well fitted curve in the direction sought with a large enough effect; inconclusive = small, poorly fitted or top-dose-only effect, or another doubt; inactive = no such curve, though single readings can be large; an effect the other way counts as inactive or inconclusive. Potency is read from the fitted curve at half-maximal effect.

SMILES	USP2a inh	PTAP TSG101 blk	12-LOX inh	Eya2 phos inh
COc1ccc(-c2nn(-c3ccccc3)cc2/C=N/NC(=S)NC(C)C)cc1OC	0.5%	-3.1%	35.5µM*	7.1%
COc1ccc(CNC(=S)Nc2ccccc2Cl)cc1	2.7%	-4.8%	u	u
Cc1ccc(-c2cc(Nc3ccccc3C(F)(F)F)nc(C)n2)cc1	x	x	15.8µM*	x
COc1cc(/C=C2\CC/C(=C\c3cc(OC)c(O)c(OC)c3)C2=O)cc(OC)c1O	2.1%	6.2%	20µM*	-2.9%
O=C(Nc1ccccc1)O[C@@H]1CO[C@H]2[C@@H]1OC[C@@H]2n1nnnc1SCc1ccco1	x	x	-4.4%[176 µM]	x
CCN(CC)CCCNc1oc(/C=C/c2ccccc2)nc1C#N	-8.0%	-2.9%	48.5%	4.7%
COc1ccc(-c2[nH]nc3c2C(c2ccc4c(c2)OCO4)CC(=O)O3)cc1 (stereo unspecified)	x	x	44.7µM*	x
CN(Cc1ccccc1)C(=O)CCCc1c[nH]c2ccccc12	x	x	2.5%	x
CCCCC1Cc2[nH]c(=S)[nH]c(=O)c2C(c2ccc(C(C)C)cc2)O1 (stereo unspecified)	x	x	39.8µM*	x
Cc1cccc(C)c1-n1c(=O)c2nc3ccccc3nc2c2ccccc21	x	x	-20.2%	x
O=C(/C=C/c1c(F)cccc1Cl)N1CCc2ccccc2C1	1.1%	0.8%	5.62µM*	-6.6%
CNc1ccc(Br)cc(C(=O)/C=C/c2ccc(Cl)cc2Cl)c1=O	-1.7%	1.0%	12.6µM*	-6.1%
CN(Cc1cccc2cnccc12)C(=O)COc1ccc(Cl)cc1Cl	x	x	22.4%	x
CCc1noc(-c2ccn3c(CNC(=O)c4ccc(F)cc4)nnc3c2)n1	x	x	11.3%	x
O=C(c1cccc2ccccc12)N1CCN(Cc2c[nH]c3ccccc23)CC1	x	x	1µM*	x
O=S(c1ccccc1)C(c1ccccc1)c1ccccc1 (stereo unspecified)	x	-0.2%	31.6µM*	x
O=c1c(Br)c(-c2ccccc2Br)[nH]c2ccccc12	x	x	-15.7%	x
COc1ccc(-c2noc([C@@H]3Cc4nc[nH]c4CN3C(=O)Nc3ccccc3)n2)cc1	x	x	29.4%[176 µM]	x
O=c1c(-c2ccccc2)c[nH]n1-c1cccc([N+](=O)[O-])c1	7.4%	-15.4%	-20.0%	-16.5%
Cc1ccc(C)c(NC(=O)c2n[nH]c(=O)c3ccccc23)c1	x	x	11.2%	x
Cc1cccc(-c2nc(C#N)c(NCc3ccccc3)o2)c1	x	x	50.1µM*	x
Cc1ccc(NS(=O)(=O)c2ccc(-c3cnc(C4CC4)o3)cc2)cc1F	x	x	3.55µM*	x
C=CCSCC(=O)NCC1(c2cccc(Cl)c2)CCOCC1	x	x	-41.4%	x
CC1(C)CC(NC(=S)Nc2ccccc2)CC(C)(CNC(=S)Nc2ccccc2)C1 (stereo unspecified)	x	x	28.2µM*	x
O=c1c2cc(F)ccc2sn1-c1ccc(F)cc1	0.2%	-1.3%	x	-18.5%
SMILES	USP2a inh	PTAP TSG101 blk	12-LOX inh	Eya2 phos inh
COc1ccc(C(C#N)=C2C=CC(=NO)C(C)=C2Cl)cc1	x	-0.3%	20µM*	x
CC(Sc1ncnc2ccccc12)C(=O)Nc1cc(Cl)cc(Cl)c1 (stereo unspecified)	x	x	12.7%	x
C[N+]1(CCCCCCCCCCCCCO)CCCC1	x	x	28.2µM*	x
CCOC(=O)C1(Cc2ccccc2C(F)(F)F)CCN(Cc2ccccn2)CC1	x	x	15.8µM*	x
COC(=O)CN1C(=S)N(c2ccc(Cl)cc2)C(=O)C1CC(=O)Nc1ccc(F)cc1 (stereo unspecified)	0.8%	0.3%	u	-5.5%
O=C(NC(=S)Nn1cnnc1)c1ccccc1	0.1%	-2.1%	35.5µM*	5.3%
C=CCNC(=S)Nc1cccc(Cl)c1	x	x	-29.8%	x
Cc1ccc(OCCCCNC(C)c2ccccc2)c(C)c1 (stereo unspecified)	3.1%	-3.8%	4.47µM*	-5.2%
CC1(C)CC(=O)C2=C(C1)OC(N)=C(C#N)C2c1ccc(-c2cc(Cl)ccc2Cl)o1 (stereo unspecified)	x	x	10.7%	x
O=C(c1ccc2c(c1)OCO2)N1CCC(c2nnc3n2CCNC3)CC1	x	x	10µM*	x
Cn1cccc1CN1CCC[C@]2(N[C@H](c3ccccc3)[C@@H]3C(=O)N(Cc4ccccc4)C(=O)[C@@H]32)C1=O	x	x	10µM*	x
O=C(CSc1nc2ccc(Cl)cc2[nH]1)c1ccc2c(c1)OCO2	-4.3%	-2.9%	11.2µM*	3.7%
CN(C)CCCn1c(-c2ccc(COc3ccc(Br)cc3)o2)n[nH]c1=S	x	x	14.1µM*	x
O=c1c2cc([N+](=O)[O-])ccc2sn1-c1ccccc1	x	x	0.251µM*	x
CC(NC(=O)c1ccc(-c2ccco2)cc1)c1ccccc1 (stereo unspecified)	x	x	12.6µM*	x
COc1cccc(Nc2cc(CN3CCC(C)(NC(C)=O)CC3)cc(OC)c2)c1	x	x	39.8µM*	x
COc1ccccc1N1CSC2=C(C#N)C(c3ccc(SC)cc3)CC(=O)N2C1 (stereo unspecified)	-0.6%	-4.7%	11.2µM*	-1.6%
O=C(NN1C(=O)c2cc(Br)ccc2NC1c1ccccc1Cl)c1ccncc1 (stereo unspecified)	0.0%	-0.2%	-20.4%	12.1%
CSCC(=O)Nc1nn(-c2ccc(F)cc2)c2cccc(N3CCOCC3)c12	x	x	35.7%	x
Oc1ccc(C[C@@H](CN2CCC[C@@H]2CN2C(=S)NC[C@@H]2Cc2ccccc2)N2C[C@H](Cc3ccccc3)N(CCc3ccccc3)C2=S)cc1	x	x	-21.2%	x
CC(C)CCC(CCNC(C)c1cccs1)C1CCOC(C)(C)C1 (stereo unspecified)	x	x	1.78µM*	x
Cc1c(CC(=O)NC(C)C)c2c(n1Cc1ccccc1F)CCCC2=O	x	x	-5.5%	x
N#Cc1c(-c2ccccc2)cc(-c2ccccc2)nc1SCC(=O)Nc1ccc(Cl)cc1	x	x	-13.7%	x
O=C(c1ccc(Cl)cc1)N1CC2(CCN(C3COC3)C2)Cc2ccccc21 (stereo unspecified)	x	x	39.8µM*	x
O=C1C(O)=C(c2ccccc2)C(c2ccccc2F)N1c1ccc(F)cc1 (stereo unspecified)	x	x	-9.1%	x
SMILES	USP2a inh	PTAP TSG101 blk	12-LOX inh	Eya2 phos inh
Cc1ccc(NC(=S)NC(=O)c2ccc(F)cc2)cc1S(=O)(=O)Nc1cccc(Cl)c1	-14.1%	-2.5%	12.6µM*	-0.3%
COc1ccc(CCN(C)C(=O)CC(c2cccc(F)c2)c2cn(C)c3ccccc23)cc1OC (stereo unspecified)	x	x	41.5%	x
O=C(O)c1c2c(nc3ccccc13)/C(=C/c1cccc([N+](=O)[O-])c1)CCC2	1.4%	-7.3%	39.8µM*	8.0%
O=C(NC(=S)Nc1ccc(Cc2ccncc2)cc1)c1ccccc1	-4.3%	-7.1%	u	-0.2%
O=C(NC(=S)Nc1ccccc1N1CCOCC1)c1ccc(-c2cccc(Cl)c2)o1	1.6%	1.6%	39.8µM*	1.1%
CCCCn1c(N)c(N(CC(C)C)C(=O)c2cc(-c3ccco3)nc3ccccc23)c(=O)[nH]c1=O	-1.2%	1.5%	39.8µM*	10.2%
COc1cc(CN2CCN(Cc3ccccc3C)CC2)cc(OC)c1O	x	x	1µM*	x
